Shown are actives, neighbours in structure and some others; about 8.9% of the full set was active somewhere.
D3 antag – antagonists of human D3 dopamine receptor; P35462; D3R cells, DiscoveRx beta-arrestin luminescence, antagonist mode; active compounds read low; max response, negative = inhibition, %; actives 2.5% (n = 360,000); AID 652054; in the data active = max response below about -50%; inconclusive = no clear call, values can overlap the other calls; also: % is scaled to controls: 0 for no effect and ±100 for the full control effect
Target sequence (P35462 whole entry, looked up): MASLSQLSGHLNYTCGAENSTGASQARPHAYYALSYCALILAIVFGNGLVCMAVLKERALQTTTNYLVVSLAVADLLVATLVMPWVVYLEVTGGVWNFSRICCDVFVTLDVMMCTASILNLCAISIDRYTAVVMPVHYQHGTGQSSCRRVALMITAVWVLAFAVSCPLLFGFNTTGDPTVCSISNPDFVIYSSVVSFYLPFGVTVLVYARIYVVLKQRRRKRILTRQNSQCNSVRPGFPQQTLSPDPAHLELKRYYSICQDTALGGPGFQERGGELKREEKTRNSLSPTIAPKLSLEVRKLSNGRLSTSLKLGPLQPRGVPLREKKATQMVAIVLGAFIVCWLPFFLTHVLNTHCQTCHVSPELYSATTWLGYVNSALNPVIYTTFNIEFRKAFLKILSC
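Cells expressing the human receptor were seeded at 1500 cells/well, incubated overnight at 37 degrees C in 5% CO2, then exposed to library compounds with dopamine controls for 90 minutes at 37 degrees C before luminescent detection.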
SW480 rerep – DNA re-replication induction in SW480 cells; Potency, µM (top dose mostly 46.1 µM), for inactives: at the top dose re-replication activation, hits mostly activators; actives 1.8% (n = 340,000); SW480 DNA re-replication, Hoechst DNA content imaging, 48 h; also: potency is read from the fitted curve at half-maximal effect; % of control where 0% means no effect; nearly all actives have a fitted effect of over 55% in size
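Cells (250 per well) received 23 nL compound or DMSO by pin tool and were kept 48 hr at 37 C, 5% CO2. Nuclei were then stained with Hoechst for 40 min and scanned for DNA content.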
MCF10A rerep – induces DNA re-replication in MCF 10a normal breast cells; MCF 10A DNA re-replication, Hoechst nuclear intensity, 48 h; Potency, µM (series often up to 46.1 µM), for inactives: at the top dose activity, positive = re-replication, actives largely listed as activators; actives 2.9% (n = 350,000); AID 624296; also: potency is read from the fitted curve at half-maximal effect; % of control where 0% means no effect; nearly all actives have a fitted effect of over 50% in size
KB-3-1 cytotox – kills parental KB-3-1 adenocarcinoma cells. actives 1.4% (n = 400,000). KB-3-1 viability, CellTiter-Glo ATP luminescence, 72 h. Potency, µM (series often up to 46.1 µM), actives largely listed as cytotoxic; also: potency is read from the fitted curve at half-maximal effect; % is scaled to controls: 0 for no effect and ±100 for the full control effect; nearly all actives have a fitted effect of over 60% in size
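Viability of parental KB-3-1 cells, measured by CellTiter-Glo luminescence, followed a 72 h incubation at 37 °C with pinned compounds in phenol-red-free DMEM containing 10% FBS.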
D3 ag – agonists of human D3 dopamine receptor; P35462; D3R DiscoveRx beta-arrestin cells, luminescence, 90 min; max activation, %; actives 0.58% (n = 410,000); in the data active = max activation above about 30%; also: 0% is about no effect
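Agonist mode: compounds and dopamine controls were applied to plated cells for 90 min at 37 degrees C after an overnight attachment at 1500 cells/well. Luminescent read-out followed 30 - 60 minutes at room temperature with DiscoveRx detection reagent.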
KB-V1 cytotox – kills drug-selected multidrug resistant KB-V1 cells; KB-V1 MDR cells viability, CellTiter-Glo, 72 h; Potency, µM (series often up to 46.1 µM), actives largely listed as cytotoxic; actives 3.4% (n = 400,000); AID 1347076; also: potency is read from the fitted curve at half-maximal effect; % is scaled to controls: 0 for no effect and ±100 for the full control effect; nearly all actives have a fitted effect of over 60% in size
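KB-V1, DMEM (no phenol red) + 10% FBS; cpd pin-transferred, titration series; 72 h, 37 degrees C; CellTiter-Glo, luminescence. Data normalized, curve-fit.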
* = called active by the depositor; i = inactive; ? = inconclusive; · = no result given. Unless noted, calls follow the shape of the dose curve; as a rule, active = well fitted curve in the direction sought with a large enough effect; inconclusive = small, poorly fitted or top-dose-only effect, or another doubt; inactive = no such curve, though single readings can be large; an effect the other way counts as inactive or inconclusive.

SMILES	D3 antag	SW480 rerep	MCF10A rerep	KB-3-1 cytotox	D3 ag	KB-V1 cytotox
Oc1ccc(Cl)c(CN2CCN(c3ncc(Cc4ccccc4)cn3)CC2)c1	-25	·	·	?	0	16µM*
Cc1cnc(NC(=O)CSc2ncc(-c3ccccc3)n2Cc2ccco2)s1	11	2%	?	i	-6	21µM*
CCOc1ccc(N2C(=O)CC(Sc3nc(CC(C)C)ccc3C#N)C2=O)cc1 (stereo not drawn)	-1	5.8µM*	?	i	12	i
O=C(/C=C/Nc1cccc(C(F)(F)F)c1)c1ccc(Oc2ncccn2)cc1	8	-36%	0%	i	12	21µM*
COc1ccc(CN(C)CCc2ccccn2)cc1OC	-76*	-1%	-1%	i	-4	i
CC(C)c1ccc(Nc2c(-c3ccccc3O)nc3cnccn23)cc1	·	·	·	i	38*	i
CCc1c(-c2ccc(Cl)cc2)ncn1Cc1cccc(-c2ccccc2)c1	-21	·	·	?	-9	?
Cc1c(C(=O)N(C)Cc2ccccc2)oc2ccc(S(=O)(=O)N3CCCC3)cc12	-14	-8%	8%	i	-5	i
O=S(=O)(Nc1cccc(-c2ccc(N3CCCCC3)nn2)c1)c1cccc(F)c1	·	·	·	i	-7	i
CCN(C(=O)Cn1c(=O)oc2cc(S(=O)(=O)N3CCCCC3)ccc21)c1ccccc1	·	·	·	?	1	i
O=C(CCS(=O)(=O)c1ccccc1)Nc1ccc(N2CCN(Cc3ccccc3)CC2)cc1	-14	3%	?	i	-17	?
O=C(NCCN1CCC(n2c(=O)[nH]c3ccccc32)CC1)c1cccnc1	-17	·	·	i	-11	i
CCOC(=O)c1c(NC(=O)COc2cccc(C(F)(F)F)c2)sc2c1CCC(C)C2 (stereo not drawn)	·	·	·	i	-7	i
Cc1c(Cl)cccc1Nc1nc(N)nc(CSCCO)n1	0	-7%	-3%	i	5	i
CN(C)c1ccc(N=Cc2cccc3ccccc23)cc1	·	·	·	i	·	i
O=S(=O)(NCc1ccccc1Cl)c1ccc(-c2cnc(C3CC3)o2)cc1	·	·	·	?	-1	?
COc1ccc(NC2=NCC(Cc3ccc(Br)cc3)S2)cc1 (stereo not drawn)	?	?	?	23µM*	-12	i
COc1ccc(OC)c(-c2cc(C(=O)Nc3ccc(C)c(C)c3)no2)c1	·	·	·	i	-25	i
CCc1ccc(NC(=O)C(=O)NCC(c2ccc3c(c2)OCO3)N2CCN(C)CC2)cc1 (stereo not drawn)	·	·	·	i	-7	i
CCS(=O)(=O)N1CCc2cc(C(=O)NCCc3ccc(OC)c(OC)c3)ccc21	·	·	·	i	-12	i
CC(C)Oc1cccc(C(=O)C2CCCN(C(=O)c3cc(C4CC4)[nH]n3)C2)c1 (stereo not drawn)	-11	-2%	1%	i	4	i
COc1ccc(C(=O)NCCn2cc(SCc3cc(C)ccc3C)c3ccccc32)cc1	·	·	·	?	6	?
Cc1cccnc1C(NC(=O)C1CCN(CCCOc2ccc(F)cc2)CC1)c1ccccc1 (stereo not drawn)	-84*	·	·	i	-25	i
CCCCS/C(N)=N/N=C/c1ccccc1O	-50*	?	?	i	-3	i

Source: PubChem (National Center for Advancing Translational Sciences (NCATS))
